In ChEMBL document CHEMBL1961873, “Compounds: GSK PKIS; Assays: Nanosyn kinase panel” (2012):

How the values were obtained:
[1] = tested on: Tyrosine-protein kinase ABL1 (Homo sapiens), P00519 [T315I]; details: at 1 µM
[2] = tested on: Tyrosine-protein kinase ABL1 (Homo sapiens), P00519 [Y253F]; details: at 0.1 µM
[3] = tested on: Tyrosine-protein kinase ABL1 (Homo sapiens), P00519 [Y253F]; details: at 1 µM
[4] = target: Tyrosine-protein kinase ABL1 (Homo sapiens) (UniProt P00519); details: at 0.1 µM
[5] = target: Tyrosine-protein kinase ABL1 (Homo sapiens) (UniProt P00519); details: at 1 µM
[6] = target: ALK tyrosine kinase receptor (Homo sapiens) (UniProt Q9UM73); details: at 0.1 µM
ALK tyrosine kinase receptor (Homo sapiens), sequence (Q9UM73 19-1620 limits assumed): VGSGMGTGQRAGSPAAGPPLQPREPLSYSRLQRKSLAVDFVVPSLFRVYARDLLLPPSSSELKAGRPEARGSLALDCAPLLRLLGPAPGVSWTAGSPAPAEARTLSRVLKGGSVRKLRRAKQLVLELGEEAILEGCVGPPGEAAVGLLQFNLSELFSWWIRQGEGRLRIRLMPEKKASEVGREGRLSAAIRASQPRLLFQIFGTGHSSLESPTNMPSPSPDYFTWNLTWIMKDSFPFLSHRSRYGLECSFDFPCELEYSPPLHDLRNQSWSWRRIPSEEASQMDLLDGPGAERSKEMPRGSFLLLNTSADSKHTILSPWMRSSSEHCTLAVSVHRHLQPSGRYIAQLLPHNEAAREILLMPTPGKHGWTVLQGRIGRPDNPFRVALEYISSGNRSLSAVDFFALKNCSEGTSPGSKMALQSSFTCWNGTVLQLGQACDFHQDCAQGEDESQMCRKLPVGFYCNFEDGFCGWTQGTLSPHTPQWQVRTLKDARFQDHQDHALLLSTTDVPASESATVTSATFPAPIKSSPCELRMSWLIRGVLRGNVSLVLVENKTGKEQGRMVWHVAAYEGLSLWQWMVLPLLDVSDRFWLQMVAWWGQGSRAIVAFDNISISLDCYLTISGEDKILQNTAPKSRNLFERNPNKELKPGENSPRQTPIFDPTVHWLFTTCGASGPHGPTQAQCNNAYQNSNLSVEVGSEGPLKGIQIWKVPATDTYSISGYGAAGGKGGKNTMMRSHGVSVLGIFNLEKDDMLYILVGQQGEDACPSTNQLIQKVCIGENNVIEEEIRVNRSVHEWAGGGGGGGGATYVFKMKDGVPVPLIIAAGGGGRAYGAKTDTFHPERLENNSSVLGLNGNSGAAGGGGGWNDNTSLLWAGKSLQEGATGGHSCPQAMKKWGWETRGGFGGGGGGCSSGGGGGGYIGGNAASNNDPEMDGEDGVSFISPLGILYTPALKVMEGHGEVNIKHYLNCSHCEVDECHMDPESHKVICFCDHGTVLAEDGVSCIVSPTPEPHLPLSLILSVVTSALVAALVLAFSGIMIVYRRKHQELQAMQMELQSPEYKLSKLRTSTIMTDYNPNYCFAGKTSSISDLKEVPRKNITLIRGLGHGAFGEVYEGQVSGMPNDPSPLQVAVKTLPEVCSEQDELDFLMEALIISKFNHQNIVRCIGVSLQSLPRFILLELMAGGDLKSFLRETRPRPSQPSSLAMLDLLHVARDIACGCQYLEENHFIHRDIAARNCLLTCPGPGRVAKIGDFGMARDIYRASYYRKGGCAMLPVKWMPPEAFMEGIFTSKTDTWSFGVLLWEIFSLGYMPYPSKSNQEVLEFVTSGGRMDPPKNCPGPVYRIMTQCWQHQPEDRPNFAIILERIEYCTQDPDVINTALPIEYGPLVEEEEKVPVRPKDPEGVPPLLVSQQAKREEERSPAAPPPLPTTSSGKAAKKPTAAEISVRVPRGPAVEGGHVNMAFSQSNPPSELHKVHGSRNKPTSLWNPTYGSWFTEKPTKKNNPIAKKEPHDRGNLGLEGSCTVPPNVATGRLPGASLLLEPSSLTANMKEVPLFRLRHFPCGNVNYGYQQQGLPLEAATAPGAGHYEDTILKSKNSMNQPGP

[7] = target: ALK tyrosine kinase receptor (Homo sapiens) (UniProt Q9UM73); details: at 1 µM
[8] = target: Tyrosine-protein kinase ABL2 (Homo sapiens) (UniProt P42684); details: at 0.1 µM
[9] = target: Tyrosine-protein kinase ABL2 (Homo sapiens) (UniProt P42684); details: at 1 µM
[10] = target: Tyrosine-protein kinase receptor UFO (Homo sapiens) (UniProt P30530); details: at 0.1 µM
Tyrosine-protein kinase receptor UFO (Homo sapiens), sequence (P30530 whole entry): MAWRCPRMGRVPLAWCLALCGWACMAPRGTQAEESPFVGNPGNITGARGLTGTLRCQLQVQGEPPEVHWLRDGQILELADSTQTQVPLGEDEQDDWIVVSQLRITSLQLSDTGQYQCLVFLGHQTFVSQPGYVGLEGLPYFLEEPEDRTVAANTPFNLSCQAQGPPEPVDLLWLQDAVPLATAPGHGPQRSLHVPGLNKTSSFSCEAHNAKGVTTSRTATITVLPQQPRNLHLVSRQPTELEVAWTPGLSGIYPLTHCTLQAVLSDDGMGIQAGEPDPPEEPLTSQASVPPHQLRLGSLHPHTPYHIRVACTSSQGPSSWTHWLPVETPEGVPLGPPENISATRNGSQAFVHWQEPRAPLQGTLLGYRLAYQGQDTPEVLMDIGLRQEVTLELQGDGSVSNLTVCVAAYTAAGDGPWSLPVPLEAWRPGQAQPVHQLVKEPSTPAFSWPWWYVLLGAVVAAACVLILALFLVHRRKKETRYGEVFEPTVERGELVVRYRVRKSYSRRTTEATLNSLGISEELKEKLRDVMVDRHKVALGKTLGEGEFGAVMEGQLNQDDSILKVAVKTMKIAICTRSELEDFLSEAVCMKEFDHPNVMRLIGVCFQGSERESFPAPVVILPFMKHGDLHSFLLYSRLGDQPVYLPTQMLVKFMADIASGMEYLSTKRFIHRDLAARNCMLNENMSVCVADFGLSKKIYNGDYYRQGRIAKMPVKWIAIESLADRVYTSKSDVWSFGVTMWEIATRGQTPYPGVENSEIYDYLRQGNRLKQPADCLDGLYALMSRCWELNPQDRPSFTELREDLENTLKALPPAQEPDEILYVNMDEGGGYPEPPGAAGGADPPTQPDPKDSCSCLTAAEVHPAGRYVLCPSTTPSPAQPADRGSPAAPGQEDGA

[11] = target: Tyrosine-protein kinase receptor UFO (Homo sapiens) (UniProt P30530); details: at 1 µM
[12] = target: Tyrosine-protein kinase Blk (Homo sapiens) (UniProt P51451); details: at 0.1 µM
Tyrosine-protein kinase Blk (Homo sapiens), sequence (P51451 2-505 limits assumed): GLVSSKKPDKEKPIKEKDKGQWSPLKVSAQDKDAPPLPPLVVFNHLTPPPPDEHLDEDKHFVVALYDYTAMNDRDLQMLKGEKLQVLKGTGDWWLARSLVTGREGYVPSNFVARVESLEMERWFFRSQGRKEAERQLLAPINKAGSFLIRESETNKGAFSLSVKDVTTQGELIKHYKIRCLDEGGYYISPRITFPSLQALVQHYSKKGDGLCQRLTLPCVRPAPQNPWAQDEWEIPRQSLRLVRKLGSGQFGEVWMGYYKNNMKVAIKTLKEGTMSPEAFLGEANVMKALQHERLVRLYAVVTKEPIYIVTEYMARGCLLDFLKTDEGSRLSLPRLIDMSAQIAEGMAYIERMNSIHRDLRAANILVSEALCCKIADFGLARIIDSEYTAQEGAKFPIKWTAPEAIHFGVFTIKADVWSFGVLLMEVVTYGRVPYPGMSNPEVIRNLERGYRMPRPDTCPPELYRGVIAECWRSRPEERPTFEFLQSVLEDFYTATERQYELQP

[13] = target: Tyrosine-protein kinase Blk (Homo sapiens) (UniProt P51451); details: at 1 µM
[14] = target: T1, Cytoplasmic tyrosine-protein kinase BMX (Homo sapiens) (UniProt P51813); details: at 0.1 µM
T1 sequence (whole entry): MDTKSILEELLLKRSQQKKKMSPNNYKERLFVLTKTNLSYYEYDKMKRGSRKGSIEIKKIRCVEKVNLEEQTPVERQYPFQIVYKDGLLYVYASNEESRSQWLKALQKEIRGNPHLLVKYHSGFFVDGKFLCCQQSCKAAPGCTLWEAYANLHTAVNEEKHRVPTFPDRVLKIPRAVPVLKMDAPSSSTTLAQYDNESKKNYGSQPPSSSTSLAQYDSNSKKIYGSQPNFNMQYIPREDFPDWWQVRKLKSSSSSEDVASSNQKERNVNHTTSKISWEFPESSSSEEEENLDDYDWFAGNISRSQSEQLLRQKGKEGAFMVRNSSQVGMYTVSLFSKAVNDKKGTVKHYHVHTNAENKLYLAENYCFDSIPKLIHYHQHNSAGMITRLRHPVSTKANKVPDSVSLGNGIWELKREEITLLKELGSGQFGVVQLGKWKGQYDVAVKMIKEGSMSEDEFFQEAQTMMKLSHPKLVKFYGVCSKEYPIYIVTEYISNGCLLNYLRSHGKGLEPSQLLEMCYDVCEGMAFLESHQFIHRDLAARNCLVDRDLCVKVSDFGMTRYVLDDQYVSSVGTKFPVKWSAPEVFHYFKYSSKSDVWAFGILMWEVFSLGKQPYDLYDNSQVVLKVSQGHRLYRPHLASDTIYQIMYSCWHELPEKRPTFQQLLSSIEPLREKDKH

[15] = target: T1, Cytoplasmic tyrosine-protein kinase BMX (Homo sapiens); details: at 1 µM
[16] = target: Protein-tyrosine kinase 6 (Homo sapiens) (UniProt Q13882); details: at 0.1 µM
Protein-tyrosine kinase 6 (Homo sapiens), sequence (Q13882 whole entry, looked up): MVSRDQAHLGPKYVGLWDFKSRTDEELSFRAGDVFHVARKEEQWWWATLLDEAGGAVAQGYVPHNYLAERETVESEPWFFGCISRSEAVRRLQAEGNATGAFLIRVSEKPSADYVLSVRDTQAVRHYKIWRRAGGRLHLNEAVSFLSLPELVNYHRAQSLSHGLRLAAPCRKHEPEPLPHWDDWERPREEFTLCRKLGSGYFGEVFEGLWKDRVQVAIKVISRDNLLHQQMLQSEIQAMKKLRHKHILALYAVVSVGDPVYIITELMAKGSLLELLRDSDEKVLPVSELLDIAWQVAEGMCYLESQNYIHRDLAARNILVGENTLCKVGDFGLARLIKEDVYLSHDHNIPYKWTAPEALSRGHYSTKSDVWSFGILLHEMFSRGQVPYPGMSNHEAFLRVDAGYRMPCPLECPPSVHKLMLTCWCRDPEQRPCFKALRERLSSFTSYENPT

[17] = target: Protein-tyrosine kinase 6 (Homo sapiens) (UniProt Q13882); details: at 1 µM
[18] = target: Tyrosine-protein kinase BTK (Homo sapiens) (UniProt Q06187); details: at 0.1 µM
Tyrosine-protein kinase BTK (Homo sapiens), sequence (Q06187 whole entry): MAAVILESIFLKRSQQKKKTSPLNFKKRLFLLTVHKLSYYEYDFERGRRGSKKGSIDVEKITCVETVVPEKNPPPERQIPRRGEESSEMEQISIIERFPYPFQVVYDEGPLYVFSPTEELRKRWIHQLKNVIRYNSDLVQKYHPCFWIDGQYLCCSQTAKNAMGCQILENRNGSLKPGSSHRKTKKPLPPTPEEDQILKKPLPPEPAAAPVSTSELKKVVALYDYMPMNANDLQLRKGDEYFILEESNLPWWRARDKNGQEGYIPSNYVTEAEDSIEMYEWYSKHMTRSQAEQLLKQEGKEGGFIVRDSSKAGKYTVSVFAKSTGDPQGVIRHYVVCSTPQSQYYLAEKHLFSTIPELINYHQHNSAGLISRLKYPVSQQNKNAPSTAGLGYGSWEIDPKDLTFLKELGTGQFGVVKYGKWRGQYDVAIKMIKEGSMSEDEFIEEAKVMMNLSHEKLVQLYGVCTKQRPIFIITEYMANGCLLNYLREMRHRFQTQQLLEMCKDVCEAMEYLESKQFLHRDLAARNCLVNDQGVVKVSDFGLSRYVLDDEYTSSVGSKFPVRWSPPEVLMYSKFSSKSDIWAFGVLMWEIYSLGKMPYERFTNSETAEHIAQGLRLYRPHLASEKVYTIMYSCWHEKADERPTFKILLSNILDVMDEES

[19] = target: Tyrosine-protein kinase BTK (Homo sapiens) (UniProt Q06187); details: at 1 µM
[20] = target: Tyrosine-protein kinase CSK (Homo sapiens) (UniProt P41240); details: at 0.1 µM;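 further: value given is the averaged percent inhibition of CSK kinase activity, from the GSK PKIS kinase inhibitor set screening panel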
Tyrosine-protein kinase CSK (Homo sapiens), sequence (P41240 2-450 limits assumed): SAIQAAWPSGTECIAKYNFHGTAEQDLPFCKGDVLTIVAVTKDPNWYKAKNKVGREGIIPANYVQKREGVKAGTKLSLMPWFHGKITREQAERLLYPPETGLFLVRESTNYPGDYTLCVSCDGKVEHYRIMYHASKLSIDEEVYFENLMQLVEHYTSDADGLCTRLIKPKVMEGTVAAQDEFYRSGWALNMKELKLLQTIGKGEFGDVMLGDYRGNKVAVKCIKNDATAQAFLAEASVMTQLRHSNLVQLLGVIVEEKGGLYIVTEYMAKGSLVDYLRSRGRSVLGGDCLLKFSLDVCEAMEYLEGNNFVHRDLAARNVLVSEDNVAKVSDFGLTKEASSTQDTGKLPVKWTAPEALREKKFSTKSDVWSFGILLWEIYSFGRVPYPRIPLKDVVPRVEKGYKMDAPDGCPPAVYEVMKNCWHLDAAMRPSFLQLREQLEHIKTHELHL

SMILES | inhibition [1] | inhibition [2] | inhibition [3] | inhibition [4] | inhibition [5] | inhibition [6] | inhibition [7] | inhibition [8] | inhibition [9] | inhibition [10] | inhibition [11] | inhibition [12] | inhibition [13] | inhibition [14] | inhibition [15] | inhibition [16] | inhibition [17] | inhibition [18] | inhibition [19] | inhibition [20]
NS(=O)(=O)c1ccc(N/N=C2\C(=O)Nc3ccc(C(=O)NCCCn4ccnc4)cc32)cc1 | 14.2% | 5.66% | 15.5% | 2.77% | 13.3% | 3.7% | 11.1% | 4.28% | 9.85% | -2.66% | 3.27% | 2.75% | 12.2% | 10.2% | 8.26% | 4.87% | 6.65% | -1.04% | 0.06% | 2.76%
CN(C)c1ccc2c(c1)/C(=C/Nc1ccc(S(N)(=O)=O)cc1)C(=O)N2 | 18.4% | 4.7% | 18.7% | 2.76% | 21.3% | 1.86% | 8.32% | 2.83% | 4.52% | 0.79% | 14.8% | 2.29% | 33.2% | -8.96% | 1.7% | 0.1% | 2.14% | -1.88% | -0.24% | 2.3%
CCC(=O)Nc1ccc(C)c(-c2ccc(C(=O)NCC3CC3)cc2)c1 | 3.61% | 2.81% | 3.14% | 2.28% | 2.9% | 1.63% | 2.14% | 0.38% | 3.75% | -4.46% | -3.83% | 1.71% | 3.32% | 1.57% | 3.88% | 4.7% | 5.22% | -0.35% | 0.22% | 2.98%
O=C(Nc1n[nH]c2nc(-c3ccc(O)cc3)c(Br)cc12)C1CC1 | 87.7% | 22.1% | 67.1% | 22.8% | 72.6% | 23.9% | 72.3% | 7.68% | 25.7% | -7.6% | -7.01% | 4.29% | 15.4% | 3.85% | 13.4% | 3.18% | 11.1% | -0.08% | 0.5% | 8.35%
COc1ccc2cc(-c3c(-c4ccncc4)nc(-c4ccc([S+](C)[O-])cc4C)n3C)ccc2c1 (stereo not given) | 54.5% | 1.98% | 16% | 2.56% | 15.7% | -0.66% | 2.15% | 5.58% | 12.1% | 1.01% | 1.82% | -0.17% | 4.39% | 0.28% | 0.8% | 24.7% | 81.2% | -0.17% | 0.66% | -0.71%
c1ccc(-c2n[nH]cc2-c2ccnc(-c3ccc(OCCN4CCOCC4)cc3)c2)nc1 | 1.83% | 13.5% | 57.1% | 18.2% | 70% | -2.58% | 3.94% | 5.43% | 34.1% | 8.29% | 10.8% | 1.62% | 1.61% | 2.19% | 0.44% | -5.63% | -2.62% | 0.21% | 6.66% | -3.84%
CS(=O)(=O)CCNCc1ccc(-c2ccc3ncnc(Nc4ccc(OCc5ccccc5)c(Br)c4)c3c2)o1 | 1.57% | 4.14% | 4.05% | 3.09% | 2.83% | -0.91% | 1.84% | 0.83% | 4.36% | -6.75% | -7.91% | -0.29% | 3.05% | 3.44% | 0.49% | 4.61% | 11.8% | -3.57% | -0.34% | 0.44%
O=C(NCC1CC1)c1ccc(-c2cccc(C(=O)NC3CC3)c2)cc1 | 1.69% | 2.82% | 3.7% | 3.84% | 8.82% | 1.84% | 3.12% | 3.93% | 5.95% | -3.58% | -0.85% | 1.41% | 3.43% | -3.65% | 3.29% | 0.45% | 3.3% | 1.12% | 1.69% | 1.29%
Fc1ccc(-c2ncn(C3CCNCC3)c2-c2ccnc(Oc3ccc(Oc4ccccc4)cc3)n2)cc1 | 1.98% | 1.99% | 2.86% | 3.87% | 2.97% | 4.84% | 4.48% | 2.96% | 3.58% | -7.4% | -7.71% | 3.8% | 3.79% | 3.11% | 6.45% | 1.09% | 1.93% | -2.01% | 0.33% | 0.47%
COc1cc2ncn(-c3cc(OCc4cccs4)c(C(N)=O)s3)c2cc1OC | 59.6% | 9.05% | 41.8% | 3.87% | 42% | -3.76% | 6.72% | 0.54% | 18.4% | 3.68% | 1.31% | 0.4% | 18.6% | -4.41% | 3.5% | 2.12% | 7.01% | -2.66% | -0.98% | 4.25%
O=C1Nc2ccc(I)cc2C1=Cc1cc(Br)c(O)c(Br)c1 | 2.95% | 1.68% | 5.83% | 5.59% | 6.33% | 3.04% | 4.7% | 4.07% | 6.48% | -5.83% | -7.49% | 1.48% | 3.74% | 2.64% | 7.27% | 3.26% | 6.68% | -1.22% | -0.86% | -2.19%
COc1ccc2ncn(-c3cc(O[C@H](C)c4ccccc4Cl)c(C(N)=O)s3)c2c1 | 3.67% | 2.13% | 4.15% | -0.74% | 0.5% | -1.6% | 0.59% | -1.99% | -0.05% | -9.61% | -8.67% | -1.08% | -2.12% | 3.14% | 4.61% | -0.06% | 4.71% | -4.3% | -3.34% | 4.64%
FC(F)(F)c1cccc(Nc2nccc(-c3cnn4nc(-c5ccccc5)ccc34)n2)c1 | 1.88% | -1.1% | 3.96% | -0.03% | 5.59% | 1.89% | 1.6% | 3.3% | 3.79% | -3.39% | -4.33% | 0.07% | -0.26% | 1.76% | 0.63% | -1.81% | 2.26% | 0.03% | -0.49% | 4.19%
